# Reference: PubChem BioAssay
# Values without a mark were called inactive. The rule behind the calls is not given here. Where a SMILES comes first, the peptide text is derived from it. [ ]: non-standard residue; d: D form. ξ: configuration not given here. ξV = CC(C)C(N)C(=O)O
# Target: Lethal factor (Bacillus anthracis) (UniProt P15917)
# Assay: Bacillus anthracis lethal factor inhibition, microsphere flow cytometry protease assay, validation at 10 µM (AID 588461)
# Settings: multiplex microsphere protease cleavage assay, hits give high values
# Lethal factor (Bacillus anthracis), sequence (P15917 whole entry, looked up): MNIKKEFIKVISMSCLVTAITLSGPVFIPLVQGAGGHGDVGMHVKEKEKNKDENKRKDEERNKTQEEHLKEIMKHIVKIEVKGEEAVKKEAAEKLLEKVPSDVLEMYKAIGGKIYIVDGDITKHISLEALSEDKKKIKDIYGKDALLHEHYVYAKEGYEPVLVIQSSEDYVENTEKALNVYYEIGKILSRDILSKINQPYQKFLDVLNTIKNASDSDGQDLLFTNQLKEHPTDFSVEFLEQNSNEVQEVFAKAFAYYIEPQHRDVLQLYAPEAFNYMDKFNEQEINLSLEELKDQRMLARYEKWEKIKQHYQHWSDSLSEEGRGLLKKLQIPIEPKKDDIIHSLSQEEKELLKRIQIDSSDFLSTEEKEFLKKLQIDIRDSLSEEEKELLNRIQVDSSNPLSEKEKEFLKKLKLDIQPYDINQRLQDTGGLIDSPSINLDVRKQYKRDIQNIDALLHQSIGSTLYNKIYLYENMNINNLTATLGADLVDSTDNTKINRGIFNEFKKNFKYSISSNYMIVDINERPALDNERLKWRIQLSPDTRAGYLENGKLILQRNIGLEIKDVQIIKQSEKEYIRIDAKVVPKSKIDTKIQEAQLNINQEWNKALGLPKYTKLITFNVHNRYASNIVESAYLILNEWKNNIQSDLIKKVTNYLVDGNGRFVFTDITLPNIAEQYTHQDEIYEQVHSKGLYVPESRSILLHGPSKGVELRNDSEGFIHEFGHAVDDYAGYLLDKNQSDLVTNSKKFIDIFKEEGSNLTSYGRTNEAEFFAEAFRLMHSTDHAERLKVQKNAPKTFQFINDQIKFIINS
row,Structure (SMILES),inhibition [%]
1,C[C@]12CC[C@H]3C(=CCc4cc(O)ccc43)[C@@H]1CCC2=O,2.9
2,Cc1ccccc1OCCSc1nc2ncnc(N)c2[nH]1,0.1
3,COc1ccc2cc([C@H](C)C(=O)O)ccc2c1,-2.6
4,CC(CCc1ccccc1)NC(=O)/C=C/c1ccccc1 (stereo not given),1.8
5,CSc1ccc(/C=N/N2CCN(Cc3ccc(C)cc3C)CC2)cc1,-0.3
6,CC1CCN(C(=O)Oc2ccccc2)CC1,3.8
7,O=C(c1ccccc1)N1CCN(C(=O)c2ccccc2)CC1,-0.8
8,COc1ccccc1/C=C/C(=O)OCCN1CCOCC1,-6.7
9,C[C@H](NC(=O)OC(C)(C)C)C(=O)NCC1CCC(C(=O)O)CC1 (stereo not given in full),-1.1
10,CCOC(=O)C1(Cc2cccc(Cl)c2)CCCN(C2CCN(C(C)=O)CC2)C1 (stereo not given),-5.1
11,Cc1ccc2nc(C)c3c(c2c1)OC(C(C)(Cl)Br)C3 (stereo not given),3.2
12,C[N+]12CCCCC1C(COC(=O)c1ccc3c(c1)OCO3)CCC2 (stereo not given),-0.7
13,C=C(C)COc1ccc(-c2nc(N)ncc2-c2ccc(OC)cc2)c(O)c1,-5.3
14,CC(=O)NC(Cc1c[nH]c2ccccc12)C(=O)N/N=C/c1ccccc1 (stereo not given),-5.7
15,Cc1ccc(C(=O)Nc2ccccc2C(=O)NC(C(=O)O)C(C)C)cc1 (stereo not given),-2
16,COc1ccc2c(c1)c(CC(=O)O)c(C)n2C(=O)c1ccc(Cl)cc1,-4.2
17,COc1ccc(NC(=O)C2CCCN2C(=O)OC(C)(C)C)cc1 (stereo not given),-2.4
18,CC(=O)NC(C(=O)NCC(N)=O)C(C)C (stereo not given) (Ac-[ξV]-Gly-NH2),0.5
19,COc1cc(C(=O)OCCn2c(=O)c3c(ncn3CCN(C)C)n(C)c2=O)cc(OC)c1OC,-3.1
20,COc1ccc(-c2noc(CCc3ccccc3)n2)cc1,-11

row,Structure (SMILES),inhibition [%]
1,COc1ccc(/C=N\NC(=O)CCc2c(C)n[nH]c2C)c(OC)c1OC,8.6
2,c1ccc(-c2ccccn2)nc1,6.3
3,COc1ccc(C=NCC2COc3ccccc3O2)cc1OC (stereo not given),-3.2
4,C/C(=N\N=C1\NC(=O)C(CC(=O)Nc2ccc(Cl)cc2)S1)c1ccco1 (stereo not given),-0.2
5,CCOC(=O)c1ccc(NC(=S)NCCc2ccccc2F)cc1,-2.3
6,COc1cc(Cl)cc2c1Sc1ccccc1/C2=C/CCN(C)C,-16.6
7,COCCCC/C(=N\OCCN)c1ccc(C(F)(F)F)cc1,-0.1
8,Cn1cc(CN(CCO)Cc2cccs2)c(-c2cccc(Cl)c2)n1,-1.3
9,CC(NC(=O)c1ccc(OC2CCN(Cc3ccccn3)CC2)cc1)c1ccccc1 (stereo not given),3.4
10,Cc1occc(=O)c1O,-1.7
11,Cc1ccc2c(c1)C1OCCC1C1N2C(=O)C2C(C(=O)O)C3C=CC21O3 (stereo not given),5.5
12,NC(N)=N/N=C/c1c(Cl)cccc1Cl,0.5
13,CCCCOc1ccc(CC(=O)NO)cc1,0.6
14,c1ccc(-c2ccc(C(c3ccccc3)n3ccnc3)cc2)cc1 (stereo not given),-1.4
15,CCOC(=O)C1C(=O)OC(C)(C)C1C(C)C(=O)c1ccc(C)cc1 (stereo not given),4.6
16,COc1ccc(NC(=O)Nc2ccc(C(C)C)cc2)cc1,5.7
17,O=C(O)CP(=O)(O)O,-2.7
18,CCN(CC)CCNC(=O)c1cc(Cl)c(N)cc1OC,0
19,CCn1c(/C=C/c2ccccc2)nc2ccccc2c1=O,7.2
20,CC(=O)[C@H]1[C@H](C#N)C[C@H]2[C@@H]3CC=C4C[C@@H](O)CC[C@]4(C)[C@H]3CC[C@@]21C,4.8
